NS1 function inh: blocks influenza NS1 protein function. 270,000 compounds, 0.4% hits. AID 2326. Potency, µM (series often up to 46.1 µM), for the others: at the highest dose activity, positive = more growth; calls by dose curve; also: actives are rising curves; nearly all actives have a fitted effect of over 50% in size
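OD600 was taken as the measure of yeast growth restored by compound in an NS1-expressing S. cerevisiae strain. Cells had been washed out of glucose medium and diluted 1:100 into galactose -URA medium, pH 6.0.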
VACV Venus inh: vaccinia inhibition (Venus reporter) | Vaccinia virus Venus reporter expression, fluorescence | Potency, µM (doses to about 36.5 µM), for inactives: at the top dose activity change, negative = inhibition, usual class: inhibitors | 330,000 compounds, 0.46% hits; calls by dose curve; tested in A549 cells; also: % is scaled to controls: 0 for no effect and ±100 for the full control effect; nearly all actives have a fitted effect of over 30% in size
VACV mCherry inh: inhibitors of vaccinia virus infection (mCherry reporter signal); Vaccinia virus mCherry reporter infection, fluorescence; Potency, µM (top dose mostly 36.5 µM), inactives show at the top dose activity change, negative = inhibition, usual class: inhibitors; 310,000 compounds, 0.63% hits; AID 720579; calls by dose curve; tested in A549 cells; also: % is scaled to controls: 0 for no effect and ±100 for the full control effect; nearly all actives have a fitted effect of over 35% in size
Pf growth 96h: P. falciparum growth inhibition at 96 hours; 320,000 compounds, 6.9% hits; Potency, µM (highest dose often 28.7 µM), inactives show at the highest dose activity change, negative = inhibition, actives largely listed as inhibitors; P. falciparum luciferase reporter growth, 96 h; also: % is scaled to controls: 0 for no effect and ±100 for the full control effect
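P. falciparum expressing integrated firefly luciferase, in erythrocytes at 2% hematocrit, 0.05% parasitemia, incubated with compounds 96 h at 37 C, 5% CO2. Growth inhibition read as loss of luminescence; two-generation exposure targets delayed-death apicoplast inhibitors.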
HCV inh: HCV inhibition; AID 651820; Huh7.5.1 HCVcc-Cre infection, luciferase reporter, 44 h; 340,000 compounds, 3.4% hits; Potency, µM (titrated, usually from 41.8 µM), for the others: top-dose activity change, negative = inhibition, usual class: inhibitors; also: % is scaled to controls: 0 for no effect and ±100 for the full control effect
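Whole-lifecycle infectious HCVcc-Cre system; cells 1,000/well, compound then virus (~0.5 moi) added 4 h after plating, 44 h culture. Luciferase read 15 sec following 15 min substrate incubation, room temp.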
Pf growth 48h: P. falciparum growth inhibition at 48 hours (one generation); Potency, µM (doses to about 28.7 µM), without a hit: at the top dose activity change, negative = inhibition, most hits filed as inhibitors; P. falciparum luciferase growth in erythrocytes, 48 h; 310,000 compounds, 5.9% hits; also: % is scaled to controls: 0 for no effect and ±100 for the full control effect
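Compounds are pin-transferred into medium, infected erythrocytes (2% hematocrit, 0.1% parasitemia final) are added, and plates sit one parasite generation at 37 C in 5% CO2. Detection reagent is then added and luminescence measured.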
* hit, by the source's call; i = inactive; ? = inconclusive; . = no result shown; [ ] = remark or other dose. Compounds with a hit are over-represented: about 11% of the library has one in this group of screens. Unless noted, calls follow the shape of the dose curve; as a rule, active = well fitted inhibition curve with a large enough effect; inconclusive = small, poorly fitted or top-dose-only effect, or another doubt; inactive = no such curve, though single readings can be large or run the other way. Potency is read from the fitted curve at half-maximal effect.

SMILES	NS1 function inh	VACV Venus inh	VACV mCherry inh	Pf growth 96h	HCV inh	Pf growth 48h
Cc1cccc(NC(=O)C2CCCN(S(=O)(=O)c3ccc(-n4cnnn4)cc3)C2)c1 (configuration not stated)	-6.9%	13.4%	-2.0%	-2.9%	-15.9%	-29.4%
CCCOC(=O)c1ccc(Oc2c(-c3ccc(OCC)cc3O)n[nH]c2C)cc1	-87.6%	?	-36.2%	-7.5%	?	5.22µM*
CCn1c2ccccc2c2cc(C#N)c(N)nc21	.	.	.	.	12.6µM*	.
O=C(Nc1ncccc1O)c1cccc(S(=O)(=O)N2CCc3ccccc32)c1	-204.4%	-15.5%	.	?	2.7%	4.4%
CCOc1ccc2nc3c(cc2c1)CN(CCOC)C(=NC)S3	-2.9%	-14.2%	-16.2%	2.08µM*	-4.6%	?
Cc1ccc(C(=O)N(C)Cc2ccc(N3CCOCC3)cc2)cc1S(=O)(=O)NCc1ccccc1	.	.	.	?	?	10.4µM*
COC(=O)c1sc(NC(=O)COc2ccccc2)nc1C	-19.7%	-6.1%	.	?	-12.9%	.
Cc1ccc(S(=O)(=O)N2CCN(C(=O)CSc3ncn[nH]3)CC2)c(C)c1	.	-20.3%	-5.1%	-9.1%	8.1%[8.37 µM]	-5.0%
O=C(O)c1cc(-c2ccc3cc4c(cc3c2)OCO4)nc2ccccc12	-8.0%	.	.	.	.	.
CCOC(=O)Cc1nn(Cc2nc(-c3ccc(C#N)cc3)cs2)c(=O)c2ccccc12	-0.1%	-3.9%	-1.8%	?	10µM*	?
CCOc1cc(NC(=O)CCl)c(OCC)cc1NC(=O)CCl	?	1.0%	-12.3%	?	?	58.9%
CC(=O)N1CCN(c2ccccc2NC(=O)c2cc(Br)ccc2Cl)CC1	4.7%	-8.3%	.	.	?	?
CCOC(=O)Cc1nn(C)c(=O)c2ccccc12	0.1%	6.2%	1.4%	5.22µM*	22.2%	9.5%
CC1=CC(C)(C)N2C(=O)C3(C(C#N)=C(N)OC4=C3C(=O)CC(C)(C)C4)c3cccc1c32 (configuration not stated)	-15.1%	.	.	19.6%	.	.
CCNS(=O)(=O)c1ccc(CCC(=O)NCc2ccc3c(c2)OCO3)cc1	2.9%	-17.7%	-5.8%	0.415µM*	15.8%	-17.7%
O=C(NCCSCc1c(F)cccc1Cl)c1ccco1	-162.9%	-5.7%	-14.1%	-20.1%[5.75 µM]	7.8%	?
CCN1C(=O)c2cccc3c(S(=O)(=O)N4CCC(C)CC4)ccc1c23	.	-11.7%	-25.6%	?	?	?
CC(C)=CCN1CCN(Cc2cnc(N3CCOCC3)s2)CC1CCO (configuration not stated)	-1.8%	-4.5%	-8.8%	11.7µM*	-14.3%	160.1%
CCCn1c(SCC(=O)Nc2cccc(S(=O)(=O)N3CCCC3)c2)n[nH]c1=O	.	.	.	?	0.9%	?
COc1ccccc1OCCn1cc(/C=C(\C#N)C(=O)NCc2cccs2)c2ccccc21	4.2%	-23.1%	-2.3%	5.2%	-14.2%	?
O=C(O)c1ccc2c(c1)OCCO2	?	-16.6%	.	.	11.5%	-3.7%
O=C(NCc1ccc(F)cc1)C(c1cccnc1)N(C(=O)c1csnn1)c1ccccc1 (configuration not stated)	-1.4%	-13.6%	3.2%	10.4µM*	11.6%	-26.1%
COc1ccc(CC(=O)O/N=C(\N)c2ccccn2)cc1OC	10.1%	-5.9%	i	-29.7%	9.6%	22.1%
O=C(NCc1cccnc1)c1ccc(NS(=O)(=O)c2ccc(F)cc2)cc1	-10.7%	-3.9%	-21.3%	6.57µM*	3.9%	?
CCOC(=O)C1=C(CSc2nc3ccccc3s2)NC(=O)NC1c1cc(C)ccc1C (configuration not stated)	15.7%	-24.0%	-16.1%	9.28µM*	?	?
SMILES	NS1 function inh	VACV Venus inh	VACV mCherry inh	Pf growth 96h	HCV inh	Pf growth 48h
COc1ccccc1NS(=O)(=O)c1cc(C(=O)NCC(c2ccco2)N2CCCCC2)ccc1C (configuration not stated)	.	-19.0%	-6.9%	8.28µM*	?	11.7µM*
COc1ccc(-c2nc(CSCC(=O)NC3CCCc4ccccc43)c(C)o2)cc1OC (configuration not stated)	-4.8%	-21.6%	-6.5%	8.28µM*	?	.
COc1ccc(NS(=O)(=O)c2ccc(NS(=O)(=O)c3ccc(SC)cc3)cc2)c(OC)c1	21.1%	.	.	22.7%	-22.7%	.
CCCn1nc(NC(=O)c2cccs2)c2cc3ccccc3nc21	-61.8%	.	.	?	11.2µM*	?
Cc1ccc(NC(=O)NC(=O)CN2C(=O)NC3(CCc4ccccc43)C2=O)c(C)c1 (configuration not stated)	-19.3%	.	.	.	?	-6.0%
CC(OC(=O)c1ccco1)C(=O)NCc1ccc2c(c1)OCO2 (configuration not stated)	0.5%	-8.7%	i	21.4%	9.7%	23.0%
CC1=C(/C=C/C(C)=N\NC(=O)c2ccncc2)C(C)(C)CCC1	-0.5%	-19.4%	i	47.5%	-4.5%	13.1µM*
Cc1cc(C)nc(SCc2nnc(SCC(=O)Nc3nccs3)n2Cc2ccco2)n1	-3.1%	.	.	-17.8%	-6.4%	-23.8%
Cc1ccc(NC2=C/C(=N/S(=O)(=O)c3cccs3)c3ccccc3C2=O)cc1	?	?	-15.2%	3.9%	?	?
O=C1CSC(c2cccnc2)N1c1ccccc1 (configuration not stated)	5.6%	.	.	-4.9%	16.2%	134.6%
O=C(COC(=O)c1cc(S(=O)(=O)N2CCOCC2)ccc1F)Nc1ccc(Cl)cn1	.	.	.	4.3%	-1.3%	24.2%
COc1ccccc1C(=O)NC(=S)Nc1cccnc1Cl	-7.2%	-0.5%	-3.9%	-16.8%	11.2µM*	243.7%
O=C(C1CCN(Cc2ccc(Cl)cc2)CC1)N1CCN(C(c2ccccc2)c2ccccc2)CC1	-19.2%	?	?	36.5%	?	?
Cc1ccc(SCc2ccc(C(=O)Nc3ccccc3C(=O)NC(C)C)cc2)cc1	9.2%	-9.4%	-16.0%	422.7%	-1.0%	-4.9%
CCCN(CC(=O)c1cc(C)n(C)c1C)S(=O)(=O)c1cccc(C(F)(F)F)c1	-58.2%	?	.	2.2%[5.75 µM]	-13.2%	-46.4%
COc1ccc(CCNC(N)=S)cc1OC	9.3%	-4.1%	-10.3%	10.4µM*	30.4%	20.8%
COc1ccc(C)cc1S(=O)(=O)N(C)CC(=O)N1CCCC1	-6.5%	.	.	11.7µM*	-4.7%	7.4%
CCCCCc1nc2c(=O)[nH]c3ccccc3c2o1	1.5%	-12.6%	-21.0%	5.22µM*	-2.1%	?
CC(CCc1ccccc1)NC(=O)COC(=O)c1ccc(NC(=O)CC#N)cc1 (configuration not stated)	3.7%	.	.	?	-6.2%	11.7µM*
CCN(CC)CC(O)CN1c2ccccc2Sc2ccccc21 (configuration not stated)	-1.2%	-24.6%	?	?	22.4µM*	-4.3%
Cc1ccccc1NC(=O)Cc1nc(COC(=O)CSc2ccccc2)cs1	-1.2%	-6.2%	-10.1%	11.3%	10.1%	5.4%
COc1ccc(NC(=O)c2nnn(CC(=O)Nc3cccc(C)c3C)c2N)c(OC)c1	.	-19.3%	-23.8%	.	.	.
CCCn1cc(S(=O)(=O)CC(=O)Nc2ccc(OCC)cc2)c2ccccc21	-20.5%	.	.	19.9%	?	13.1µM*
O=C(/C=C/c1cn(CC(O)CN2CCOCC2)c2ccccc12)c1cccs1 (configuration not stated)	-2.2%	.	.	?	.	6.57µM*

High-throughput results from PubChem.
